These results are taken from PubChem BioAssay (NCI).

The panel holds about 79,000 compounds, 15% with a hit somewhere; the sample as a whole holds those more often. A number with no mark means an inactive call. Calls of active or inactive are those of the source. Cut-off read from the data, not from the text of the source: active = growth inhibition above about 70%; inactive = the rest.

This test is described as follows: NCI Yeast Anticancer Drug Screen. Data for the cln2 rad14 strain (AID 165).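 Note: 0% = growth equal to vehicle treated cultures.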 To be noted: S. cerevisiae cln2 rad14 strain, at 50.0 µM, hits give high values. The gist of the method:
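Yeast carrying cln2 and rad14 alterations (cell cycle control and DNA damage repair) were exposed to compounds. Growth inhibition was measured against vehicle-treated controls.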
With `CC(C)N=C(NC(C)C)SCCCCCCSC(=NC(C)C)NC(C)C`, the growth inhibition was 76.2% (active).
To `CCCCCOC(=S)SSSC(=S)OCCCCC` belongs -0.1%.
To `CCCCCCCCCCCCCCCC[N+](C)(C)CC(=O)O` belongs 88.4% (active); to `Cc1cc(C)c([O-])c(-[n+]2c(-c3ccccc3)cc(-c3ccccc3)cc2-c2ccccc2)c1`, 89.8% (active).
To `CC(=O)NNc1ccc(Cl)cc1[N+](=O)[O-]` belongs 44.1%.
In the case of `O=C(NC(=Nc1ccccc1)SCCSC(=Nc1ccccc1)NC(=O)c1ccccc1)c1ccccc1`, the growth inhibition is 84.5% (active).
For the molecule `CN(C)CCCNc1ccc(O)c2c1C(=O)c1ccccc1C2=O`, the growth inhibition was 67%.
As for `COC(=O)C(=O)C(/C=N/C(=S)NCCc1ccc(OC)c(OC)c1)=C(/O)c1ccc([N+](=O)[O-])cc1`, the figure is 30.9%; as for `CCCC(=O)OCC1CC2C=CC1C2` (stereo not given), 79.2% (active); as for `CN(NC(=O)/C(=C/c1cc(Cl)cc(Cl)c1O)NC(=O)c1ccccc1)c1cnn(-c2ccccc2)c(=O)c1Cl`, 55.6%.
As to `CC(C)N(C(=O)CC1(O)CCCCC1)C(C)C`, the growth inhibition was 73.8% (active).
To `COC(=O)C1C(c2ccccc2)=N[C@@H](c2ccccc2)[C@H]1C(=O)OC` (stereo not given in full) belongs 23.2%; to `O=C1C(=Cc2ccccc2O)N=C(c2ccccc2)N1n1c(-c2ccccc2)nc2ccccc2c1=O`, 50.3%; to `CCOc1ccc2c(c1)[n+]([O-])c(-c1ccc([N+](=O)[O-])cc1)c(N)[n+]2[O-]`, 94.3% (active).
With `O=C(NCCCNCCCCNCCCNC(=O)c1cc(-c2ccccc2)nc2ccccc12)c1cc(-c2ccccc2)nc2ccccc12`, the growth inhibition is 91.1% (active).
With `CC1=C(C(=O)Nc2cccc3ccccc23)C(c2cccc([N+](=O)[O-])c2)C(C(=O)Nc2cccc3ccccc23)=C(C)N1`, the growth inhibition was 70.6% (active).
Take `O=C1OC(c2ccc(O)cc2)Sc2ccccc21` (stereo not given): the growth inhibition was -22.5%.
As for `CC(C)(C)c1ccc(-c2nc3ccccc3c(=O)o2)cc1`, the figure is 61%.
On to `O=C(N/C(=C/c1ccc(Cl)cc1Cl)c1nc2ccccc2s1)c1ccccc1`, for which the growth inhibition was 98.1% (active).
As to `O=C(O)C/C(=C\c1ccco1)C(=O)O`, the growth inhibition is 38%.
For `CN(C)Cc1cc(N=Nc2ccc(Cl)c(Cl)c2)ccc1O`, the growth inhibition is 71.8% (active).
`CC(=O)OC1C(O)C(C)OC(OC(=O)C2CCC3C(C2)OC2(CC(OC(=O)/C=C/c4ccccc4)C(C)CO2)C32CO2)C1OC1OC(C)C(O)C(O)C1O` (stereo not given): the growth inhibition is 75.6% (active).
Take `O=C1c2ccccc2C(=O)c2c(/C=C\N3CCCCC3)ccnc21`: the growth inhibition was 90.7% (active).
To `CCN(CC)c1ccc(NC(CC(O)c2ccccc2)c2ccccc2)cc1` (stereo not given) belongs 51.5%; to `CCOC(=O)Nc1nc2ccc(SC#N)cc2s1`, 57.5%.
As for `CSC(SC)C(SC)SC`, the figure is 16.6%; as for `N#CC(C(=O)C(=O)Nc1ccc(Cl)cc1)c1c(Cl)cccc1Cl` (stereo not given), -22.4%.
Consider `CN(/N=C\c1cccc([N+](=O)[O-])c1)C(c1cccc([N+](=O)[O-])c1)N(C)/N=C/c1cccc([N+](=O)[O-])c1` (stereo not given), for which the growth inhibition is 8.75%.
Consider `Oc1cc(Br)cc2cc(Br)cnc12`, for which the growth inhibition is 84.8% (active).
As for `COc1ccccc1C(C)c1ccc2ccccc2c1C(=O)O` (stereo not given), the figure is 96.1% (active).
To `Cc1ccnc2[nH]c3ccccc3c(=O)c12` belongs 21.4%.
Regarding `COc1cc(OC)c(/C=C\c2ccnc3ccccc23)c(OC)c1`, the growth inhibition was 37.5%.
`COC(=O)C1(COCc2ccccc2)CCCC2OC21` (stereo not given): the growth inhibition was -2.55%.
Consider `O=[N+]([O-])/C(=C\c1cccs1)c1ccccc1`, for which the growth inhibition is 99.1% (active).
With `Cc1cc(C(O)(c2cc(C)c(O)c(C(=O)O)c2)c2cc(C)c(O)c(C(=O)O)c2)cc(C(=O)O)c1O`, the growth inhibition was 21.9%.
To `CC(C)C(C)(C(=O)O)C(C)C` belongs 67%; to `CN(Cc1cc(Cl)cc(Cl)c1)CC(C(=O)c1ccccc1)c1ccccc1` (stereo not given), 50.3%; to `O=c1[nH]c(Cc2ccccc2)nc2c1sc1nc3ccccc3n12`, -2.85%.
To `CC(NNC(=S)N1CCCC1)c1cccnn1` (stereo not given) belongs 90.5% (active).
With `Cc1ccc2c(c1)C(O)(c1ccccc1)CCS2` (stereo not given), the growth inhibition is 71.2% (active).
